Experimental data published in publication PMC7862700, “An all-to-all approach to the identification of sequence-specific readers for epigenetic DNA modifications on cytosine”.

Columns and labels:
Experiment in all cases: DAPPL (digital affinity profiling via proximity ligation, sequencing); 10 mM Tris-HCl pH 7.5, 50 mM NaCl, 1 mM DTT, 4% glycerol, room temperature, 30 min; GST-TFs on glutathione beads, 16-mer random dsDNA library, 0.1% formaldehyde crosslink after washing; high values mean tight binding
[1] = target: T1, FLI1 (Homo sapiens, UniProt Q01543 1-452); conditions: protein: recombinant; tags: N-terminal GST; dsDNA, one strand shown
T1 sequence: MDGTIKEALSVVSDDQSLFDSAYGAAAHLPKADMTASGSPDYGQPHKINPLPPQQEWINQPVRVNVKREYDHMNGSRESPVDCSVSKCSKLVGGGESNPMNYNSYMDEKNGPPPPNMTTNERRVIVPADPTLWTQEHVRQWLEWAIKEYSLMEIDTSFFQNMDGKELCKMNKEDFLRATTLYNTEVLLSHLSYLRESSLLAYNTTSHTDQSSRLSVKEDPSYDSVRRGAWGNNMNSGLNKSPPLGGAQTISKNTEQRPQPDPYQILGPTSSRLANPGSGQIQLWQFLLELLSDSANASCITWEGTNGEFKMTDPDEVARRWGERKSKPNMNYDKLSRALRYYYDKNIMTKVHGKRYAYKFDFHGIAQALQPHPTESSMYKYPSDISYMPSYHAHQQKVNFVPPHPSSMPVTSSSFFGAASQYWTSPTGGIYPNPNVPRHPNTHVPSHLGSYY
Outline: (§1)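 A tag-only sample was pooled with DNA-barcoded human transcription factors that had been expressed in yeast as GST fusions and captured on glutathione beads. The pools were incubated for 30 min at room temperature with 200 nmole of a random double-stranded 16-mer DNA library in Tris/NaCl/DTT/glycerol buffer, then washed, crosslinked with 0.1% formaldehyde, proximity-ligated (BsaI/T4 ligase, 1 h, 37 °C), PCR-amplified and sequenced on an Illumina NextSeq500. Binding signal is each hexamer's read frequency for a factor divided by its frequency for the tag-only sample.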

[2] = target: T2, ELK1 (Homo sapiens, UniProt P19419 1-428); conditions: protein: recombinant; tags: N-terminal GST; dsDNA, one strand shown
T2 sequence: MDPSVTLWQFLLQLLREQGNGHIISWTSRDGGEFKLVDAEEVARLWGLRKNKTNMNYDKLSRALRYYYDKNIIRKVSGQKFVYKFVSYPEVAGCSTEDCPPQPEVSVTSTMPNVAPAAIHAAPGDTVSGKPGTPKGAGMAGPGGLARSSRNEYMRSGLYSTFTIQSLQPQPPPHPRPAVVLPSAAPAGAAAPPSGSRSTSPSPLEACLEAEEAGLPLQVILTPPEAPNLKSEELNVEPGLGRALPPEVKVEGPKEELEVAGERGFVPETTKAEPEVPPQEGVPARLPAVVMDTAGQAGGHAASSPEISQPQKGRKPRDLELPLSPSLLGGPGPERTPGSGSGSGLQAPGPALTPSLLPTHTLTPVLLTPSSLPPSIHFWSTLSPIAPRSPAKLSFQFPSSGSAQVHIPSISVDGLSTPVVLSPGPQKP
Outline: as §1

[3] = target: T3, GABPA (Homo sapiens, UniProt Q06546 1-454); conditions: protein: recombinant; tags: N-terminal GST; dsDNA, one strand shown
T3 sequence: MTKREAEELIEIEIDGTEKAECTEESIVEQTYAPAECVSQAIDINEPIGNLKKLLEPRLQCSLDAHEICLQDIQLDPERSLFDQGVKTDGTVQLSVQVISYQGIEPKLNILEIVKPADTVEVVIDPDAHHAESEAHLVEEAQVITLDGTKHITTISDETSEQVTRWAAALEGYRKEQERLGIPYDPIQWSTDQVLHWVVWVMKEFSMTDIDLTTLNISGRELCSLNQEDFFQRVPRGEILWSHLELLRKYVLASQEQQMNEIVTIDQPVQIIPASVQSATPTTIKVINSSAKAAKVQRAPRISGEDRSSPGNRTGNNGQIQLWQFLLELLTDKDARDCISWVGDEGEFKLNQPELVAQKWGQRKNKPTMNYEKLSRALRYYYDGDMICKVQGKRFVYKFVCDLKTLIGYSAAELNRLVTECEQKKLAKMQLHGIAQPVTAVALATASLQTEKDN
Outline: as §1

[4] = target: T4, ERG (Homo sapiens, UniProt P11308 1-479); conditions: protein: recombinant; tags: N-terminal GST; dsDNA, one strand shown
T4 sequence: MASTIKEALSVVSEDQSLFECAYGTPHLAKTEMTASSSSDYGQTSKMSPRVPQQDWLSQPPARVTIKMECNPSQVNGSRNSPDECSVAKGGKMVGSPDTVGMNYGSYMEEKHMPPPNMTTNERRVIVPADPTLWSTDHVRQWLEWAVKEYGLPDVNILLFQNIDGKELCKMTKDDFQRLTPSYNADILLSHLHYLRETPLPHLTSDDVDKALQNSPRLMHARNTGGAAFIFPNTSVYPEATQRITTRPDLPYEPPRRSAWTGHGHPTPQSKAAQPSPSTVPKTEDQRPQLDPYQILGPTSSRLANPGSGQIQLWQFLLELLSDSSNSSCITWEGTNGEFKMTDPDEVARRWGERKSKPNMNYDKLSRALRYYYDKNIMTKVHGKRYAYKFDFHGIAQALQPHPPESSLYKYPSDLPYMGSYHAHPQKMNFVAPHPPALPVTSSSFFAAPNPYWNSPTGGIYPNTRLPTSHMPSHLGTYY
Outline: as §1

[5] = target: ELF1 (Homo sapiens, UniProt P32519 1-619); conditions: protein: recombinant; tags: N-terminal GST; dsDNA, one strand shown
ELF1, sequence (P32519 whole entry): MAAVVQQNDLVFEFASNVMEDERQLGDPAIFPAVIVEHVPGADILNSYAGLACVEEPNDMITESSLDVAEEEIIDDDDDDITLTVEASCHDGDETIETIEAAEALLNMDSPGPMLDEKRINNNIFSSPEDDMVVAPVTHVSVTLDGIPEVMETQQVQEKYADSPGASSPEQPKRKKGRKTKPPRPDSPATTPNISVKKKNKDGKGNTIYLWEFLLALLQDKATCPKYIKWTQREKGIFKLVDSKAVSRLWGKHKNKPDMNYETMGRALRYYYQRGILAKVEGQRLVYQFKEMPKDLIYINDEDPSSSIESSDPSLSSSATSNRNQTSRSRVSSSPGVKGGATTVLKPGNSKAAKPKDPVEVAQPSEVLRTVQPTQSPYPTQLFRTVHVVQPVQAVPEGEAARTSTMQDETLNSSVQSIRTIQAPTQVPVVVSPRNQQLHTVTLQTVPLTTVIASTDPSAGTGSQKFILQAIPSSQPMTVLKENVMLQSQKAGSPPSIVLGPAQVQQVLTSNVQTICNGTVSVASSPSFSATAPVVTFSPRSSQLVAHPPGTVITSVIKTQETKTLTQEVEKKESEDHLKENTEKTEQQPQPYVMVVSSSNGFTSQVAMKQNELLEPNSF
Outline: as §1

[6] = target: T5, EHF (Homo sapiens, UniProt Q9NZC4 1-300); conditions: protein: recombinant; tags: N-terminal GST; dsDNA, one strand shown
T5 sequence: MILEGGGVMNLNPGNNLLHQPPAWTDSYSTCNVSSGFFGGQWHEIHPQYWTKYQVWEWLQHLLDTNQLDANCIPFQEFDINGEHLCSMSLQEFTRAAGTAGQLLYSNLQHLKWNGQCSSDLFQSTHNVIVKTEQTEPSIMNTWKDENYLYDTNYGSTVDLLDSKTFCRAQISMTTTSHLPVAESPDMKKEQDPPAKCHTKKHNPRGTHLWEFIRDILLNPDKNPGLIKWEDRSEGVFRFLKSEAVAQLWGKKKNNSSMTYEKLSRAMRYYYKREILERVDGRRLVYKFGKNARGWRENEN
Outline: as §1

[7] = target: SPI1 (Homo sapiens, UniProt P17947 1-270); conditions: protein: recombinant; tags: N-terminal GST; dsDNA, one strand shown
Outline: as §1

[8] = target: SPIB (Homo sapiens, UniProt Q01892 1-262); conditions: protein: recombinant; tags: N-terminal GST; dsDNA, one strand shown
SPIB, sequence (Q01892 whole entry): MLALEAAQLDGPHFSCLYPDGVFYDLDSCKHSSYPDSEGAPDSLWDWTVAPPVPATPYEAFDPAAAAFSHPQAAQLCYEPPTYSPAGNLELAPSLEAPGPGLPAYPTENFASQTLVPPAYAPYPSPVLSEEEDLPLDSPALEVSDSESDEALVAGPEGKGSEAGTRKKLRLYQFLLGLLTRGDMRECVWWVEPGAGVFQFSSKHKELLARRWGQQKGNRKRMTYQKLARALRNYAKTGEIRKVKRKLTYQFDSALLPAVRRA
Outline: as §1

[9] = target: T6, ELK3 (Homo sapiens, UniProt P41970 1-407); conditions: protein: recombinant; tags: N-terminal GST; dsDNA, one strand shown
T6 sequence: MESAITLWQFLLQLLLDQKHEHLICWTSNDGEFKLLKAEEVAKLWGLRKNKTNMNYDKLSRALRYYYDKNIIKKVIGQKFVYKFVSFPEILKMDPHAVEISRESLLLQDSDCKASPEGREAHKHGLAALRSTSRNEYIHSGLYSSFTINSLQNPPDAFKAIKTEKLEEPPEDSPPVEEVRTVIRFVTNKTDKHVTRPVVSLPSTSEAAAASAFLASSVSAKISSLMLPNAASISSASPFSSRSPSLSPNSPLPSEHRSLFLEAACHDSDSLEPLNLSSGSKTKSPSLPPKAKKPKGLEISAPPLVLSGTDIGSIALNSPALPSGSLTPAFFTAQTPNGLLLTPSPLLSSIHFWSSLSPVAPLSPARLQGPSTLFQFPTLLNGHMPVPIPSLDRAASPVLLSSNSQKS
Outline: as §1

[10] = target: T7, FEV (Homo sapiens, UniProt Q99581 1-238); conditions: protein: recombinant; tags: N-terminal GST; dsDNA, one strand shown
T7 sequence: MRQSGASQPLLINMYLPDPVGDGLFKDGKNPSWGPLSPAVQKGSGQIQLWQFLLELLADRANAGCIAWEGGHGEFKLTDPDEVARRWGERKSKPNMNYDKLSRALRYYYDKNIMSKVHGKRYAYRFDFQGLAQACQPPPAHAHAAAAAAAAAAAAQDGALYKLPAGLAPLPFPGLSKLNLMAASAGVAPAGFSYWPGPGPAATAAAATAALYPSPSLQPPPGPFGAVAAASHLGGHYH
Outline: as §1

[11] = target: ETV5 (Homo sapiens, UniProt P41161 1-510); conditions: protein: recombinant; tags: N-terminal GST; dsDNA, one strand shown
ETV5, sequence (P41161 whole entry): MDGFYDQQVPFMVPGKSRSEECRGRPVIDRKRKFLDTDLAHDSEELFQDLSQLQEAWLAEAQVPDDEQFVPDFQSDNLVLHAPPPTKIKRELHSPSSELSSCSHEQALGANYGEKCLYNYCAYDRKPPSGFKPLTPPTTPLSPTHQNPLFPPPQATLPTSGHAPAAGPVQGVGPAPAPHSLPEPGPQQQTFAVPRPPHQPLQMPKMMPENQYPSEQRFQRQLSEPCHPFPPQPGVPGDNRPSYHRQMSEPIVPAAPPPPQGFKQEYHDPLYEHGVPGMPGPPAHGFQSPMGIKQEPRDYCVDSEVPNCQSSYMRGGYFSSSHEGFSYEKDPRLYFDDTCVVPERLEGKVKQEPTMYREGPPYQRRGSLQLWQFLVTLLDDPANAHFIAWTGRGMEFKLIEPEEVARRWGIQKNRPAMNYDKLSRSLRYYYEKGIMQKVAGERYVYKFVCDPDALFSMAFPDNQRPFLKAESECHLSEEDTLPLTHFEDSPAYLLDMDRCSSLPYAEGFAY
Outline: as §1

[12] = target: HSF1 (Homo sapiens, UniProt Q00613 1-529); conditions: protein: recombinant; tags: N-terminal GST; chain copies: 3; dsDNA, one strand shown
HSF1, sequence (Q00613 whole entry): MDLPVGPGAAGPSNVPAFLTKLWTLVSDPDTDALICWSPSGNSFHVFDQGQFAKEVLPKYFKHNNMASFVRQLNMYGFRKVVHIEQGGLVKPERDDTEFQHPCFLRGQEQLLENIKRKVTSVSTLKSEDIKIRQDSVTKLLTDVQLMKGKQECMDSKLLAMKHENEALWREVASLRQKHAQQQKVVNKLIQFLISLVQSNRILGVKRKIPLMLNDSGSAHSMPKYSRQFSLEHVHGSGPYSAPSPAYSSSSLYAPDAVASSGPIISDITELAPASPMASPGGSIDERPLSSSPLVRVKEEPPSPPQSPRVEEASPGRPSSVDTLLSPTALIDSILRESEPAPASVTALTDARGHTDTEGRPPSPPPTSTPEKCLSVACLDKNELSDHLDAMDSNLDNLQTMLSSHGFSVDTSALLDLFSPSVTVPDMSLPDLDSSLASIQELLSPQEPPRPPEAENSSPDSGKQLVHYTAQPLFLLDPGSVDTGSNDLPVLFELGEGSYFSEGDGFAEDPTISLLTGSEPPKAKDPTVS
Outline: as §1

[13] = target: T8, SPIC (Homo sapiens, UniProt Q8N5J4 1-248); conditions: protein: recombinant; tags: N-terminal GST; dsDNA, one strand shown
T8 sequence: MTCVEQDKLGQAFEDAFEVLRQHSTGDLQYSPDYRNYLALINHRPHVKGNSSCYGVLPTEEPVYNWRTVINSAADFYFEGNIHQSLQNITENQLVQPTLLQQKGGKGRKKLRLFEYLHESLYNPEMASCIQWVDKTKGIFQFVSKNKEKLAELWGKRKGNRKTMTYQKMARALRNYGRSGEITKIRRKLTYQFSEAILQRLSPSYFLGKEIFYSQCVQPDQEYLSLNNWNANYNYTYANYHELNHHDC
Outline: as §1

[14] = target: ELF4 (Homo sapiens, UniProt Q99607 1-663); conditions: protein: recombinant; tags: N-terminal GST; dsDNA, one strand shown
ELF4, sequence (Q99607 whole entry): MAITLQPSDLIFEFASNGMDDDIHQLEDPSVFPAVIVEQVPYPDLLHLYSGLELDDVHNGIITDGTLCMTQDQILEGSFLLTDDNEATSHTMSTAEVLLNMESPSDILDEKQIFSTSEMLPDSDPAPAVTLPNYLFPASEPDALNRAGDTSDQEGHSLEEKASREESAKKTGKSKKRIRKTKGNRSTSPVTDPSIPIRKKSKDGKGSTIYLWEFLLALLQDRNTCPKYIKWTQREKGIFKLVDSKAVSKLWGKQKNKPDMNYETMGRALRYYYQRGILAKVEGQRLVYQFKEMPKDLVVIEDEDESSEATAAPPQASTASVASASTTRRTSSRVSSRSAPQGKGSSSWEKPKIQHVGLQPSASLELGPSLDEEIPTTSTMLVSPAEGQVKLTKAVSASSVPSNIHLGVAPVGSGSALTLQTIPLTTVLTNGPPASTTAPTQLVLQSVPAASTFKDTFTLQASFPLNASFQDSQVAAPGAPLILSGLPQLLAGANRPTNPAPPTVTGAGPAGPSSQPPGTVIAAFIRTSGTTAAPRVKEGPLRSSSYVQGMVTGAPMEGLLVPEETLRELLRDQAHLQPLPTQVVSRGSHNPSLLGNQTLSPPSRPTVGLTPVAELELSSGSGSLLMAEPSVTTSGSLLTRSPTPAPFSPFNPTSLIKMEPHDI
Outline: as §1

[15] = target: T9, ELK4 (Homo sapiens, UniProt P28324-2 1-405); conditions: protein: recombinant; tags: N-terminal GST; dsDNA, one strand shown
T9 sequence: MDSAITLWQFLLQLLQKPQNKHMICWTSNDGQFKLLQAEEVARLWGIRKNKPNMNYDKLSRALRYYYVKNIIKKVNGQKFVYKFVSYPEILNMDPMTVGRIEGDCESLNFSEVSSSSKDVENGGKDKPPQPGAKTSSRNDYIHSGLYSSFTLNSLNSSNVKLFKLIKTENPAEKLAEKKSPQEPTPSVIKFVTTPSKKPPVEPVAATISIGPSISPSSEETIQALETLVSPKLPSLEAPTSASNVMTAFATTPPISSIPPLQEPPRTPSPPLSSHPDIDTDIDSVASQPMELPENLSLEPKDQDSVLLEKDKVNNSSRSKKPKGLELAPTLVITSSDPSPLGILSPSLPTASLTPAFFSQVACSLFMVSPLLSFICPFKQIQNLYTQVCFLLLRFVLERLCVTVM
Outline: as §1

[16] = target: T10, ETV2 (Homo sapiens, UniProt O00321 1-342); conditions: protein: recombinant; tags: N-terminal GST; dsDNA, one strand shown
T10 sequence: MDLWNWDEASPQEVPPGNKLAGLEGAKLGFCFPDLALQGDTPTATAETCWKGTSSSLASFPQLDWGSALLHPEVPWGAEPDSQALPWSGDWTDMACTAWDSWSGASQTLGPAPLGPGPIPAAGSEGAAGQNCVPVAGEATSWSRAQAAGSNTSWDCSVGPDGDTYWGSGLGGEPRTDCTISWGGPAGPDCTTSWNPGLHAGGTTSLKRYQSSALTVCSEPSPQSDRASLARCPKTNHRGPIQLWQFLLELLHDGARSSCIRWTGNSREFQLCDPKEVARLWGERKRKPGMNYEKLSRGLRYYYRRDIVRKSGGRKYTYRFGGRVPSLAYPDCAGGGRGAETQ
Outline: as §1

[17] = target: T11, ELF3 (Homo sapiens, UniProt P78545 1-371); conditions: protein: recombinant; tags: N-terminal GST; dsDNA, one strand shown
T11 sequence: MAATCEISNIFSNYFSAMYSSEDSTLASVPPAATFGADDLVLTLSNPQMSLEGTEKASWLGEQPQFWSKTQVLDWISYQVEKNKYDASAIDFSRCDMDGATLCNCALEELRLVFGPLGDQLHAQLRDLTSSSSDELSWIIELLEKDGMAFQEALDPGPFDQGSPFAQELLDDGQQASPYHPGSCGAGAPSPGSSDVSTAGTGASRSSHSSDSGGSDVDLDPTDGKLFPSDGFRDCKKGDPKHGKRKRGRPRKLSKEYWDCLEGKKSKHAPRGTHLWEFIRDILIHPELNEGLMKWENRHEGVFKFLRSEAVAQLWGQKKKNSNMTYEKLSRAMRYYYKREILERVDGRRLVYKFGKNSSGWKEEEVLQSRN
Outline: as §1

[18] = target: CRX (Homo sapiens, UniProt O43186 1-299); conditions: protein: recombinant; tags: N-terminal GST; dsDNA, one strand shown
CRX, sequence (O43186 whole entry): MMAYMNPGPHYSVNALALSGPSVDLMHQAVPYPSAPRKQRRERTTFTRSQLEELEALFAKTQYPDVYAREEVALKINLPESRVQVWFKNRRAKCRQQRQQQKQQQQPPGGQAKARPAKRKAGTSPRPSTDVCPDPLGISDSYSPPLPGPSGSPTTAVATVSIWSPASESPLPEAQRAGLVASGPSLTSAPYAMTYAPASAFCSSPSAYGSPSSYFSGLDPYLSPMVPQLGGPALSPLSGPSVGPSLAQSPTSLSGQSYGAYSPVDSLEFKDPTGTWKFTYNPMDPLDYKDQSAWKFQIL
Outline: as §1

[19] = target: ETV1 (Homo sapiens, UniProt P50549 1-477); conditions: protein: recombinant; tags: N-terminal GST; dsDNA, one strand shown
ETV1, sequence (P50549 whole entry): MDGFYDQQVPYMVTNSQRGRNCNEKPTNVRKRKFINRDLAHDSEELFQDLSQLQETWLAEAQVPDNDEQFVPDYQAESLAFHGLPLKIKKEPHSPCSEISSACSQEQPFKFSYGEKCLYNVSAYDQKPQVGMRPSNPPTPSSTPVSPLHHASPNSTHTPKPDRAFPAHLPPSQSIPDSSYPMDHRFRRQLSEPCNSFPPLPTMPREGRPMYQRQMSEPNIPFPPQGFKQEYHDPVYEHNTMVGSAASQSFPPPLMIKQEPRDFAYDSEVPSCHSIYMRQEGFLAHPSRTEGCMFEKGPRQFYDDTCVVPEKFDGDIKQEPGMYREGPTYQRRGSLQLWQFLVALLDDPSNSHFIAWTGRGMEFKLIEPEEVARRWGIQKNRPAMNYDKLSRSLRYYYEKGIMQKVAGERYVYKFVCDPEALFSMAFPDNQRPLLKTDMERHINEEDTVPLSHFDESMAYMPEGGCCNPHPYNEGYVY
Outline: as §1

In the case of TAGTTT, the binding signal [1] is reported as 1.23 fold enrichment (6-mer frequency, TF over GST control), the binding signal [2] is reported as 1.19 fold enrichment (6-mer frequency, TF over GST control) and the binding signal [3] is reported as 1.25 fold enrichment (6-mer frequency, TF over GST control). The binding signal [4] was 1.14 fold enrichment (6-mer frequency, TF over GST control), the binding signal [5] was 1.22 fold enrichment (6-mer frequency, TF over GST control) and the binding signal [6] was 1.21 fold enrichment (6-mer frequency, TF over GST control). For the same sequence, the binding signal [7] was 1.12 fold enrichment (6-mer frequency, TF over GST control), the binding signal [8] was 1.13 fold enrichment (6-mer frequency, TF over GST control) and the binding signal [9] was 1.23 fold enrichment (6-mer frequency, TF over GST control). For the same sequence, the binding signal [10] was 1.09 fold enrichment (6-mer frequency, TF over GST control), the binding signal [11] was 1.18 fold enrichment (6-mer frequency, TF over GST control) and the binding signal [12] was 1.27 fold enrichment (6-mer frequency, TF over GST control). The binding signal [13] was 1.21 fold enrichment (6-mer frequency, TF over GST control), the binding signal [14] was 1.21 fold enrichment (6-mer frequency, TF over GST control) and the binding signal [15] was 1.4 fold enrichment (6-mer frequency, TF over GST control). The binding signal [16] was 1.17 fold enrichment (6-mer frequency, TF over GST control), the binding signal [17] was 1.34 fold enrichment (6-mer frequency, TF over GST control) and the binding signal [18] was 1.3 fold enrichment (6-mer frequency, TF over GST control). For the same sequence, the binding signal [19] was 1.24 fold enrichment (6-mer frequency, TF over GST control).
